About 1,400 (0.39%) of roughly 360,000 compounds were called active. No stated cut-off is given here; in the data, active means inhibition above about 5% (passing the limit was not always enough); inactive means the rest. This excerpt belongs to a sample that is enriched for actives.

The target in this assay is Tyrosine-protein kinase ABL1 (Homo sapiens) + Ras and Rab interactor 1 (Homo sapiens) (UniProt P00519+Q13671). In words: disruptors of human Abl and Rin1 association – biochemical, TR-FRET, primary screen (AID 588664). The following applies: TR-FRET Rin1/Abl binding, at 7.35 µM, hits give high values. In general terms: TR-FRET usually uses a lanthanide donor and a delayed reading to cut background.
Tyrosine-protein kinase ABL1 (Homo sapiens) + Ras and Rab interactor 1 (Homo sapiens), sequence (P00519 whole entry, looked up): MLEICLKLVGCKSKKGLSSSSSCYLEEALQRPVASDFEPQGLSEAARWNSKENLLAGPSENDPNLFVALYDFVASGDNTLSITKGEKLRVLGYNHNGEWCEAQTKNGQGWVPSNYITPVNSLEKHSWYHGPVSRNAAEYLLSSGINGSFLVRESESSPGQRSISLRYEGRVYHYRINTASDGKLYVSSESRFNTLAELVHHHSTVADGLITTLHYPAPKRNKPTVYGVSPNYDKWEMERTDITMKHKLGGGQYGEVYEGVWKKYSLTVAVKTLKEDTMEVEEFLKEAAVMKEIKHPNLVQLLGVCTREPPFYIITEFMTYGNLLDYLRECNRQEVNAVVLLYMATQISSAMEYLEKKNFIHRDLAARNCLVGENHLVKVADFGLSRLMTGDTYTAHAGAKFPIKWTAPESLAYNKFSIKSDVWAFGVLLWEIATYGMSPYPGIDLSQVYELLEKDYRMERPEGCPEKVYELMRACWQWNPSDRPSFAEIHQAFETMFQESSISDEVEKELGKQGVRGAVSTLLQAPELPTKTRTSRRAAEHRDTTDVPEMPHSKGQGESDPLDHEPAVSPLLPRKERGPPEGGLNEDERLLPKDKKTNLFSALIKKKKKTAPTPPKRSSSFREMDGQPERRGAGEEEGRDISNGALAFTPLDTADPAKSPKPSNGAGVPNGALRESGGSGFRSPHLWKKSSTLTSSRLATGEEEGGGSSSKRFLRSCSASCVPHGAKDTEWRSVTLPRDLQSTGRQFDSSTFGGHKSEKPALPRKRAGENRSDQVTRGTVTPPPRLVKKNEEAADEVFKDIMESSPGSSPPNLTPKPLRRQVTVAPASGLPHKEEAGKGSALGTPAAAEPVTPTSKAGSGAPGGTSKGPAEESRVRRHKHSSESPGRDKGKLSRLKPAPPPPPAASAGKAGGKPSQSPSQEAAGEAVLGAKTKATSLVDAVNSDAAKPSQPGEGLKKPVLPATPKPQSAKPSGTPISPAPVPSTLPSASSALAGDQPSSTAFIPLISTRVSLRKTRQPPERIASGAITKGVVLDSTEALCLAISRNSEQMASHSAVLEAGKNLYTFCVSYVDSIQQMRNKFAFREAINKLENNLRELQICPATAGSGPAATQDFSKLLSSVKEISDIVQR
Tyrosine-protein kinase ABL1 (Homo sapiens) + Ras and Rab interactor 1 (Homo sapiens), sequence (Q13671 whole entry, looked up): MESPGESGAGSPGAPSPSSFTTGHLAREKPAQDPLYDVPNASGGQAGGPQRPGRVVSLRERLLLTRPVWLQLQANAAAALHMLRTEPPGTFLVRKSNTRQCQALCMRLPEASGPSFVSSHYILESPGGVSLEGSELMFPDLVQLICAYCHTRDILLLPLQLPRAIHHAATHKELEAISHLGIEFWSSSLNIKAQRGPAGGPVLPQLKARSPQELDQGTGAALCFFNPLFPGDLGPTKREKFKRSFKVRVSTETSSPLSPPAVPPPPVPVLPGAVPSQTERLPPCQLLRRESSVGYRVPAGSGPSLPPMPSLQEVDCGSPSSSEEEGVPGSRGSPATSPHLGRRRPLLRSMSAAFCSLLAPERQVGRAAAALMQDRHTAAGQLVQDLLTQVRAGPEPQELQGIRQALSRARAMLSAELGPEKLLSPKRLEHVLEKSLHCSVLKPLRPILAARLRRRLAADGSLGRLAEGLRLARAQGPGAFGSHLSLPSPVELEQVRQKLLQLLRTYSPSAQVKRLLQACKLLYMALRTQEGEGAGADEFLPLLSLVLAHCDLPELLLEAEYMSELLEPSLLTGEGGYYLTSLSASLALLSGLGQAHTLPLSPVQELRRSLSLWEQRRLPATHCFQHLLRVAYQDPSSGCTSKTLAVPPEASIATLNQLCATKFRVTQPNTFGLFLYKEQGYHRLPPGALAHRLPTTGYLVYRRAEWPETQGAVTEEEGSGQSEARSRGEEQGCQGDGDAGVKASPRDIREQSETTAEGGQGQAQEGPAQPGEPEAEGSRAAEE
Consider `CN(C)C=NC(=O)c1cccn1-c1ncc(C(F)(F)F)cc1Cl`, for which the inhibition (commonly the relative decrease from the control value, in per cent) is 1.65% (inactive).

For the molecule `CCOC(=O)Cc1ncccc1C(=O)Nc1ccc(OC(F)(F)F)cc1`, the inhibition is -0.49% (inactive).

With `O=C(COc1ccc(S(=O)(=O)NCc2ccccc2)cc1)N1CCOCC1`, the inhibition was -6.66% (inactive).

For `CCCn1c(N)c(C(=O)CSc2nnc3n2CCCCC3)c(=O)[nH]c1=O`, the inhibition is 6.59% (inactive).

For `CCc1ccccc1NC(=S)N(CCN1CCCCCC1)Cc1ccco1`, the inhibition was -2.14% (inactive).

Turning to `CC(OC(=O)c1ccc(NC(=O)CC#N)cc1)C(=O)Nc1ccc(S(=O)(=O)N2CCCC2)cc1` (configuration not stated), the inhibition was 2.43% (inactive).

Regarding `CCCCC(=O)NC(c1ccc(OC)c(OC)c1)c1ccc2cccnc2c1O` (configuration not stated), the inhibition was -0.15% (inactive).

For `Cc1sc2ncn(CC(=O)NCCN(C)C)c(=O)c2c1S(=O)(=O)N1CCC(C)CC1`, the inhibition was -2.5% (inactive).

Regarding `C[C@H](CO)N1C[C@H](C)[C@@H](CN(C)C(=O)C2CCCCC2)OCc2cnnn2CCCC1=O`, the inhibition was -1.65% (inactive).

As for `CCOCCCNC(=S)Nc1ccc2nc(N3CCN(CC)CC3)cc(C)c2c1`, the inhibition is -3.64% (inactive).

Take `COc1ccc2c(c1)c(=O)c(C(=O)c1ccc(Cl)cc1)cn2CC(=O)Nc1ccc(F)cc1`: the inhibition is -3.04% (inactive).

Regarding `CC(OC(=O)c1ccccc1NCCO)C(=O)Nc1ccnn1C(C)C` (configuration not stated), the inhibition was 44.6% (active).

Consider `C=CCNC(=O)c1ccccc1NC(=O)c1ccc(Cl)c(S(=O)(=O)Nc2cccc(C)c2C)c1`, for which the inhibition was 3.96% (inactive).

For `CC12CCC(=O)C=C1CCC1C2C(O)CC2(C)C1CCC2(O)C(O)CO` (configuration not stated), the inhibition is 4.13% (inactive).

In the case of `Cc1cnc(C)c(N2CCN(C(=O)C3CCC(=O)N(CCc4cccc(F)c4)C3)CC2)n1` (configuration not stated), the inhibition is -0.04% (inactive).

With `O=C(COC(=O)c1ccccc1F)Nc1cc(S(=O)(=O)N2CCOCC2)ccc1N1CCCC1`, the inhibition was 0.95% (inactive).

Turning to `CN(C(=O)c1ccc(NC(=O)Cc2cccc(NC(=O)C3CCN(C(=O)c4ccccc4)CC3)c2)cc1)C1CC1`, the inhibition was 16.1% (active).

Take `C=CCn1c(SCC(=O)CC(=O)OCC)nc2cc(C(=O)N3CCC(C(N)=O)CC3)ccc2c1=O`: the inhibition was -1.96% (inactive).

`Cc1ccccc1-c1nnc(SCC(=O)NCc2ccc3c(c2)OCO3)n1C`: the inhibition is 0.29% (inactive).

`CCc1ccc(CN(C)C(C)C(=O)Nc2ccc(S(=O)(=O)N3CCCC3)cc2)cc1` (configuration not stated): the inhibition is 12.4% (active).

Turning to `CS(=O)(=O)N1CCN(C(=O)CSc2ccccc2)CC1`, the inhibition was 2.46% (inactive).

Take `Cc1nn(Cc2ccccc2)c(C)c1C(=O)N1CCN(CC(=O)Nc2ccccc2Cl)CC1`: the inhibition is 2.44% (inactive).

For `C=C1c2c(Cl)ccc(O)c2C(O)=C2C(=O)[C@]3(O)C(O)=C(C(N)=O)C(=O)[C@@H](N(C)C)[C@@H]3[C@@H](O)C12` (some centres not stated), the inhibition is 20.6% (active).

Consider `C=CCN(C(=O)Cn1ncc2c1-c1cc(C)ccc1OC2)c1ccccc1`, for which the inhibition was 2.13% (inactive).

With `CCOc1ccc(NC(=O)CC2NCCNC2=O)cc1` (configuration not stated), the inhibition is 0.97% (inactive).

In the case of `O=C(O)/C(=C/c1cccnc1)NC(=O)c1ccccc1`, the inhibition was -1.66% (inactive).

`COc1cccc(-n2c(SCC(=O)NC3CCS(=O)(=O)C3)nc3ccccc3c2=O)c1` (configuration not stated): the inhibition is -0.16% (inactive).

On to `O=C(Nc1ccc(OC(F)(F)F)cc1)c1ccc2c(c1)no[n+]2[O-]`, for which the inhibition was 6.4% (active).

Take `CNS(=O)(=O)c1ccc(NC(=O)Nc2ccc3c(c2)OCO3)cc1`: the inhibition is -0.38% (inactive).

On to `Cn1c(=O)cc(SCC(=O)N2CCCC2)c2cc(Cl)ccc21`, for which the inhibition is -25.5% (inactive).

For `O=c1ccc2c(-c3ccccc3S(=O)(=O)O)c3ccc(O)c(O)c3oc-2c1O`, the inhibition is 52.3% (active).

For the molecule `Cc1cccc(CN2CCN(C3CN(Cc4ccccc4)S(=O)(=O)C3)CC2)c1` (configuration not stated), the inhibition was 5.69% (inactive).

As to `CCOC1CCCCC1NS(=O)(=O)c1ccc(Cl)cc1` (configuration not stated), the inhibition is -1.9% (inactive).

As for `O=C(NNc1c2ccccc2nc2ccccc12)c1cc2ccccc2cc1O`, the inhibition is 5.94% (active).

Consider `CC1=C[C@H]2Cc3cc(C)cc(C)c3S(=O)(=O)[C@@H]2C=C1`, for which the inhibition is 3.36% (inactive).

For the molecule `CC(C)CNS(=O)(=O)c1ccc(OCC(=O)Nc2ccc3c(c2)OCO3)c(Cl)c1`, the inhibition is -2.64% (inactive).

On to `NC(=O)C[C@@H]1NC(=O)CNC(=O)c2cc([N+](=O)[O-])cc(I)c2NCCC(C(N)=O)NC1=O` (some centres not stated), for which the inhibition is -0.35% (inactive).

Values taken from PubChem BioAssay AID588664 (The Scripps Research Institute Molecular Screening Center, 2011).
